The panel holds about 83,000 compounds, 20% with a hit somewhere; the sample as a whole holds those more often.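 The test compound was applied at a single concentration to cells in 96-well plates for 48 hours, and percent growth was recorded.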 A number with no mark means an inactive call. Calls of active or inactive are those of the source. Rule for the calls: active = growth percent below 10; inactive = the rest.

The subject of this assay is T-47D breast. Kind of assay: NCI-60 one-dose screen, 48 h (100 = growth as untreated, 0 = no growth, -100 = all killed). As to conditions: 10 µM unless noted.
`OCCNCCNC(Cc1ccc(Cl)cc1)c1ccccc1` (stereo unspecified): the growth was 44.6%. With `CC1=C(C(=O)Nc2nc(-c3ccc(Cl)cc3)cs2)[C@H](c2ccc(O)cc2)NC(=O)N1`, the growth was 70.5%.

In the case of `O=C(N/N=C\c1cccc([N+](=O)[O-])c1)N/N=C/c1cccc([N+](=O)[O-])c1`, the growth was 97.2%. With `CC1C(/C=N/NC(N)=S)C(C#N)(C#N)C1(C#N)C#N` (stereo unspecified), the growth is 84.6%. In the case of `CN(C)CCCNC(=O)c1cncnc1Nc1ccc(OCc2cccc(F)c2)c(Cl)c1`, the growth was -17% (active).

Turning to `C=C1C(=O)O[C@H]2[C@H]1CC/C(COC(=O)/C=C\C(=O)NCc1ccc(Cn3c(=O)sn(CCCl)c3=O)cc1)=C\CC[C@@]1(C)O[C@@H]21`, the growth is 84.7%. With `CC1(C)OB(O)c2cc(-c3nc4ccc5[nH]ncc5c4c4c3CCCC4)ccc21`, the growth is 34.9%. Turning to `N=C(N)c1ccc(-c2ccc(-c3ccccc3)s2)cc1`, the growth is 44.5%. As for `COc1ccc(CCN(CC(=O)N(CC(N)=O)C2CCC[C@@H]2OCc2ccccc2)C(=O)CN(C(=O)CN(CCc2ccc(Cl)cc2)C(=O)CN(C(=O)CN(C)Cc2ccccc2F)[C@H](C)C2CCCCC2)[C@H](C)C2CCCCC2)cc1OC` (stereo partly specified), the figure is 27%; as for `Cc1nnc(-c2ccc3c(c2)nc(/C=C/c2ccccc2)n3C2CCCCC2)o1`, 52%; as for `Nn1c(=O)c(=O)[nH]c2c(cnn2-c2ccccc2)c1=O`, 108%. Take `O=C(O)[C@@H](Cc1ccc2ccccc2c1)NC(=O)n1c2ccccc2c2ccccc21`: the growth was 70.7%.

Turning to `C=CCC(CCCC)(C(=O)OCC)C(=O)OCC`, the growth is 107%. Turning to `C#COc1cccc(Nc2ncnc3cc(NC(=O)[C@@H](C)Cl)ccc23)c1`, the growth was -1.06% [6.25 µM] (active). With `CC(C)CCN(CCC(C)C)CC(O)c1cc2c(c3ccccc13)CCCC2` (stereo unspecified), the growth was 59%. As to `O=C(CSc1nnc(-c2cc(-c3ccccc3)nc3ccccc23)n1-c1ccccc1)Nc1ccc(C(=O)/C=C/c2ccc(Cl)cc2)cc1`, the growth is 73.8%. As to `CCCCNC(=O)Oc1ccc(/C(=C(/C)Cc2ccc(OC)cc2)c2ccc(OCCN3CCCCCC3)cc2)cc1`, the growth was 38.8%.

`O=C1C(Nc2ccccn2)=C(I)C(=O)c2ncccc21`: the growth is -42.5% (active). Turning to `Cn1cc(-c2csc(-c3c[nH]c4ccc(F)cc34)n2)c2ccnc(Cl)c21`, the growth is 24.3%. On to `CC(C)(C)c1cc(Cl)c(O)c(CNCCO)c1`, for which the growth is 98.7%.

On to `Oc1c(CN2CCCC2)cc(CSCc2ccccc2)c2cccnc12`, for which the growth was -3.02% (active). With `O=C(CCSc1nnc2n(Cc3ccccc3)c(=O)c3c4c(sc3n12)CCCC4)N1CCN(c2ccccc2)CC1`, the growth was 101%. To `O=c1c2c3c(sc2n2c(-c4cc(-c5ccccc5)no4)nnc2n1Cc1ccccc1)CCCC3` belongs 53.3%; to `CCOC(=O)C1=C(C)/C(=C\c2[nH]c(C)c(C(=O)OCC)c2C)N=C1C`, 66.8%; to `NS(=O)(=O)c1ccc(C(=O)NN2C(=O)c3c(Br)c(Br)c(Br)c(Br)c3C2=O)cc1`, 83.1%. With `CCN(CC)CCN1C(=O)c2c(c(C)c3c(oc4ccc(OC)cc43)c2C)C1=O`, the growth was 110%. Regarding `COc1cc(Cl)c(C)cc1NC(=O)c1cc2ccccc2cc1O`, the growth was 11.5%. For `COc1cc(NC(=O)c2cncnc2Nc2ccc3c(ccn3Cc3ccccn3)c2)cc(OC)c1`, the growth is 45.3%. Consider `CCCCNc1nnc2n(Cc3ccccc3)c(=O)c3c4c(sc3n12)CCCC4`, for which the growth was 43.2%.

As to `C=CCOC(=O)C1=C(C)N(CC)C(=O)NC1c1c(Cl)n(C)c2ccccc12` (stereo unspecified), the growth was 91%. On to `CNC1=CC(=O)c2c(C(=O)OC)c(C)[n+]([O-])c(C)c2C1=O`, for which the growth is 52.4%.

On to `O=C(/C=C/c1ccc(Oc2ccc(Br)cc2)cc1)c1ccc(Br)cc1`, for which the growth was 92.3%. To `CC(=O)/C(=C/c1ccc([N+](=O)[O-])cc1)C(=O)c1ccccc1` belongs 67.6%; to `COc1ccc2[nH]cc(-c3nc(-c4c[nH]c5c(Cl)nccc45)cs3)c2c1`, 24.5%. As for `C=C1C(=O)O[C@H]2[C@H]1CC/C(COC(=O)/C=C\C(=O)NCc1ccc(Cn3c(=O)sn(CCCCC)c3=O)cc1)=C\CC[C@@]1(C)O[C@@H]21`, the growth is 71.7%. With `O=P(O)(O)OCC1OC(n2cnc3c(NCc4ccco4)ncnc32)C(O)C1O` (stereo unspecified), the growth was 42.5%.

For the origin of these results see PubChem BioAssay (NCI).
